# “And” between values parts separate entries of the source, which are not always exact repeats. Equal values may be shown once. Results filed as inconclusive are left out. Values without a mark were called inactive. The source made the active and inactive calls. Unless noted, calls follow the shape of the dose curve; as a rule, active = well fitted curve in the direction sought with a large enough effect; inconclusive = small, poorly fitted or top-dose-only effect, or another doubt; inactive = no such curve, though single readings can be large; an effect the other way counts as inactive or inconclusive.
# Tests used:
# [1] = qHTS to identify inhibitors of the type 1 interferon - major histocompatibility complex class I in skeletal muscle: primary screen against the NCATS Mechanism Interrogation Plate v5.0 (MIPE) Libary (AID 1347411)
# How it was run: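 Immortalized human myoblasts (C25cl48) with HiBit knocked into endogenous HLA-B*08:01 were stimulated with 4 ng/ml IFN-beta and given compounds in 11-point 1:3 titration from 46 uM. After 24 h at 37 C, lytic HiBiT luminescence was read.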
# [2] = target: Calcium and integrin-binding protein 1 (Homo sapiens) (UniProt Q99828); assay: Primary qHTS for Identification of Calcium Integrin Binding Protein 1 (CIB1) Competitor (AID 1508620)
# How it was run: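 CIB1-GST (1 uM final) and compound incubated 15 min at room temperature before adding FITC-alphaIIb peptide tracer (100 nM final). Competition for binding read by fluorescence polarization (ex 480, em 540) after another 15 min at room temperature.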
# [3] = qHTS to identify inhibitors of the type 1 interferon - major histocompatibility complex class I in skeletal muscle: primary screen against the NCATS Pharmaceutical Collection (AID 1347407)
# How it was run: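 Immortalized human myoblasts (C25cl48) with HiBiT knocked into endogenous HLA-B*08:01 were stimulated with 4.0 ng/ml IFN-beta and treated with compounds ([…] top 46 uM) for 24 hrs at 37 C. HiBiT lytic luminescence read.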
# [4] = target: Protein phosphatase 1D (Homo sapiens) (UniProt O15297); assay: RapidFire Mass Spectrometry qHTS Assay for Modulators of WT P53-Induced Phosphatase 1 (WIP1) (AID 1347424)
# How it was run: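 10 nM WIP1 + cpd, 1 h RT; + 2 uM VEPPL-pS-QETFS, 5 min RT; stop 0.5% formic acid; labelled product standard 1 uM; RapidFire MS. Buffer 50 mM Tris pH 7.5, 30 mM MgCl2, 1 mM TCEP.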
# [5] = target: Protein phosphatase 1D (Homo sapiens) (UniProt O15297); assay: Rhodamine-PBP qHTS Assay for Modulators of WT P53-Induced Phosphatase 1 (WIP1) (AID 1347425)
# How it was run: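 WIP1 (5 nM final) was preincubated with compound for 1 hour at room temperature. It then dephosphorylated 10 uM VEPPL-pS-QETFS peptide in Tris-HCl pH 7.5 with 30 mM MgCl2. Released Pi was detected by 10 uM Rh-PBP fluorescence (ex 525/em 598 nm) read at 1-min intervals for 11 min, as delta f1 - f0.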
# [6] = Primary qHTS for inhibitors of La Crosse Virus (LACV) - induced cell death in SH-SY5Y cells (AID 1508616)
# How it was run: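 SH-SY5Y cells (6000/well) plated 24 h, then given compounds by pin transfer and LACV at 0.01 MOI for 6 days at 37C. Viability measured by ATPLite luminescence, normalized to infected DMSO and uninfected DMSO.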
# [7] = Primary qHTS for small molecule stabilizers of the endoplasmic reticulum resident proteome: Secreted ER Calcium Modulated Protein (SERCaMP) assay (AID 1508630)
# How it was run: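 GLuc-SERCaMP-expressing SH-SY5Y cells, pretreated 16 h with compound, are challenged with thapsigargin to empty ER calcium stores; after 4 h, coelenterazine is added directly to the medium and luminescence is imaged.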
# [8] = target: Cytochrome P450 2C9 (Homo sapiens) (UniProt P11712); assay: Cytochrome P450 family 2 subfamily C member 9 (CYP2C9) small molecule antagonists: luciferase biochemical (cell-free) qHTS assay (AID 1645842; active = well fitted curve in the direction sought with a large enough effect in the repeat runs; an effect the other way counts as inactive or inconclusive)
# How it was run: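 Luminescence, after 20 min with luciferin detection reagent, reflected CYP2C9 turnover during a 1 h NADPH-driven reaction at 37C. Enzyme-substrate mix contained 0.4% bovine serum albumin and was preincubated with compound 10 min at room temperature.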
# [9] = target: Calcium and integrin-binding protein 1 (Homo sapiens) (UniProt Q99828); assay: Confirmatory qHTS for Identification of Calcium Integrin Binding Protein 1 (CIB1) Competitor (AID 1508617)
# How it was run: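 FP competition: CIB1-GST (1 uM final) in 5 mM HEPES pH 7.4, 125 mM NaCl, 5 mM CaCl2, 0.01% Tween20 preincubated 15 min RT with compounds (up to 114 uM), then FITC-alphaIIb peptide (100 nM), 15 min RT; Ex 480/Em 540.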
# [10] = target: Cytochrome P450 2D6 (Homo sapiens) (UniProt P10635); assay: Cytochrome P450 family 2 subfamily D member 6 (CYP2D6) small molecule antagonists: luciferase biochemical (cell-free) qHTS assay (AID 1645840; active = well fitted curve in the direction sought with a large enough effect in the repeat runs; an effect the other way counts as inactive or inconclusive)
# How it was run: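 P450-Glo luminescent screen: recombinant CYP2D6 enzyme–proluciferin substrate mix preincubated with compound 10 min at room temperature, then NADPH regeneration added for 1 h at room temperature. Detection reagent added for 20 min; luciferin light read as relative luminescence units.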
# [11] = Vero-766 cells viability qHTS against the NCATS CANVASS Library: Counterscreen for Zika virus inhibition assay (AID 1347394)
# How it was run: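 Vero 766 cells (1000/well), without Zika virus, were exposed to compounds for 72 h at 37C. Viability was measured by CellTiter Glo luminescence. Media-only wells served as 100% inhibition.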
# [12] = qHTS for inhibitors of Wild type Zika virus screened against the NCATS CANVASS Library (AID 1347396)
# How it was run: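 Vero 766 (African green monkey) cells, 1000 per well, attached overnight, then compounds were added in an 11-point series before wild-type Zika virus infection. After 72 h at 37C, cell viability was read as CellTiter Glo luminescence.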
# [13] = A High-Content qHTS Against Drug Library for the Identification of Small Molecules that Inhibit DYT1 Early Onset Primary Dystonia-Associated Cell Pathology (AID 1645839; calls by dose curve)
# How it was run: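 In this high-content image screen, delE TorsinA mislocalization in inducible Flp-In 293 cells is scored as %pathology, with cell count serving as the counterscreen. Compound exposure lasts 48 h under tetracycline induction in reduced-serum medium.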
# [14] = target: Cytochrome P450 3A4 (Homo sapiens) (UniProt P08684); assay: Cytochrome P450 family 3 subfamily A member 4 (CYP3A4) small molecule antagonists: luciferase qHTS assay (AID 1645841; active = well fitted curve in the direction sought with a large enough effect in the repeat runs; an effect the other way counts as inactive or inconclusive)
# How it was run: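 Luminescent CYP3A4 activity readout: compounds plus enzyme-substrate mix 10 min at room temperature, reaction started with NADPH regenerating system for 1 h, stopped with detection reagent, read after 20 min. Ketoconazole served as control.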
# [15] = qHTS for inhibitors of ER calcium dysfunction: SERCaMP assay screened against the NCATS CANVASS Library (AID 1347393)
# How it was run: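 Thapsigargin-induced ER calcium depletion drives GLuc-SERCaMP secretion from SH-SY5Y cells; compounds given 16 h beforehand were scored by lowered coelenterazine luminescence after 4 h challenge.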
# [16] = Viability qHTS for inhibitors of the SERCaMP assay screened against the NCATS CANVASS Library (AID 1347400)
# How it was run: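 SH-SY5Y-GLuc SERCaMP MJH297-derived cells, 1000/well, plated 4 h, then exposed to compounds in an 11-point qHTS series for 48 h at 37C. Viability read as CellTiter-Glo luminescence.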
# [17] = Redox Reaction Profiling qHTS: Assay Interference Panel against the NCATS CANVASS Library (AID 1347401)
# How it was run: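 Cell-free redox surrogate: 5 uM resazurin + 200 uM DTT, 50 mM HEPES pH 7.3/50 mM NaCl; cpds pinned, 11-pt qHTS; Ex525/Em598 read t0 and t=15 min, dark.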
# Chain of Protein phosphatase 1D (Homo sapiens) (O15297 whole entry, looked up): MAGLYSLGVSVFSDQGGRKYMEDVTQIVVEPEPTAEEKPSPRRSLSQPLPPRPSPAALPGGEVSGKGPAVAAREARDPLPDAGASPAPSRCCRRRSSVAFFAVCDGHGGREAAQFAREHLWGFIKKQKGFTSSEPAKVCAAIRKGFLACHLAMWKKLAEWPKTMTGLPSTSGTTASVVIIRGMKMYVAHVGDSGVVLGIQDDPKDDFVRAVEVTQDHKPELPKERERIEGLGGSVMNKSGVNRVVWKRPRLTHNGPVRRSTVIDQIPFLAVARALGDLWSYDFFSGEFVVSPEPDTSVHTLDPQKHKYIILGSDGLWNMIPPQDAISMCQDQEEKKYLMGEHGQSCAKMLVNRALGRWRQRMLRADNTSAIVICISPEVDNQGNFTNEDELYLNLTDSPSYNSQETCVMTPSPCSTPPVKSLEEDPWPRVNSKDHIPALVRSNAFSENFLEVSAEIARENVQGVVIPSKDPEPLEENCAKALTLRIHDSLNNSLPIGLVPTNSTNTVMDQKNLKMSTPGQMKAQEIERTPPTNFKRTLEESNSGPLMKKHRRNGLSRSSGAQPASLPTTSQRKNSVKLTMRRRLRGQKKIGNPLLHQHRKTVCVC
# Chain of Cytochrome P450 2D6 (Homo sapiens) (P10635 whole entry, looked up): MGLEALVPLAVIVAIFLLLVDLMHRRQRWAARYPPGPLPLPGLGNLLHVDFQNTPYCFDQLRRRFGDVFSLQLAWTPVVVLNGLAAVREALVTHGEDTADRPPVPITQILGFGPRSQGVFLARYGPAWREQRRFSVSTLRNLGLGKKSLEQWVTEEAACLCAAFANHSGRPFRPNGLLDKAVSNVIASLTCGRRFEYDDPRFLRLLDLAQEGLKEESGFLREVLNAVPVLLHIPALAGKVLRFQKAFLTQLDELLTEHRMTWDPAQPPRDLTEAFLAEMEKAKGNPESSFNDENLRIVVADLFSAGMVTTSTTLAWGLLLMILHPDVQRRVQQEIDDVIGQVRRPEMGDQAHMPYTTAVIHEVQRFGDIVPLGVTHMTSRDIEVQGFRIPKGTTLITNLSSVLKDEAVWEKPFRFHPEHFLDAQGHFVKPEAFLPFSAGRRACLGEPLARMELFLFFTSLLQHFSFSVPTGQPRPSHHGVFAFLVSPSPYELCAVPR
# Chain of Cytochrome P450 2C9 (Homo sapiens) (P11712 whole entry, looked up): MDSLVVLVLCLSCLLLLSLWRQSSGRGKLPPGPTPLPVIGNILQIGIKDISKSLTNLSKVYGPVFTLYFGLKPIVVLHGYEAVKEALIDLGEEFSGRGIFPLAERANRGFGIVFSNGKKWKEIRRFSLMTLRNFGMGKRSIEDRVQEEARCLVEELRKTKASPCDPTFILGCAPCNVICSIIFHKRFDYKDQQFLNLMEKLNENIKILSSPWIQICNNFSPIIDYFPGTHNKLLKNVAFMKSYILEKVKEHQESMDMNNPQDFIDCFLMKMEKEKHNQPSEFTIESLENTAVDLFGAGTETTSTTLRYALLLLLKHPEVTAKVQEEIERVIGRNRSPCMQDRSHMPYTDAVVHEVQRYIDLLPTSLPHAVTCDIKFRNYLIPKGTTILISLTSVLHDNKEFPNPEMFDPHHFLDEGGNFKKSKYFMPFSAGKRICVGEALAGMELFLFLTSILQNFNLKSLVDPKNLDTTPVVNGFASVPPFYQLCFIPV
# Chain of Calcium and integrin-binding protein 1 (Homo sapiens) (Q99828 whole entry, looked up): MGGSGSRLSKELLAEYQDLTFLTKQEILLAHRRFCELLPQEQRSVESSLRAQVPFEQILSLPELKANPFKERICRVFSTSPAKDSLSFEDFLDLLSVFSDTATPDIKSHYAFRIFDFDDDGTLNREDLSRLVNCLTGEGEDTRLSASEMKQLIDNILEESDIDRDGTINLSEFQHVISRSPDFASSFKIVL
# Chain of Cytochrome P450 3A4 (Homo sapiens) (P08684 whole entry, looked up): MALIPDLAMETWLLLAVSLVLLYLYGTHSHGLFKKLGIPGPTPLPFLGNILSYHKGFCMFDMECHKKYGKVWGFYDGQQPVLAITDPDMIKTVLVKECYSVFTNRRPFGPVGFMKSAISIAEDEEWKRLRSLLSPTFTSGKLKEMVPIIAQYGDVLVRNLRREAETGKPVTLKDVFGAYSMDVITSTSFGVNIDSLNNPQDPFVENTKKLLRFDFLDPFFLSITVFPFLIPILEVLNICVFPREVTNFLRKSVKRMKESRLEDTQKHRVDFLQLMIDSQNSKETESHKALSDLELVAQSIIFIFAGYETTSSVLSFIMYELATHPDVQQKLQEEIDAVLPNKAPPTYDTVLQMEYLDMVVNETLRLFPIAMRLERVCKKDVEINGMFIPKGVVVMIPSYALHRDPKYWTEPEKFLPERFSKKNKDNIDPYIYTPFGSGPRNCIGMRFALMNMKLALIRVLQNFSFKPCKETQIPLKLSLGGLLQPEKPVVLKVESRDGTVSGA
smiles,measurement,setting,value
CCN(C(=O)c1c(O)c2c(Cl)cccc2n(C)c1=O)c1ccccc1,Potency,[1],inactive
same,Potency,[2],inactive
Cc1ccccc1C(=O)Nc1ccc(C(=O)N2CCCC(O)c3cc(Cl)ccc32)c(C)c1 (configuration not stated),outcome,[3],inactive
same,Potency,[1],inactive
same,Potency,[4],inactive
same,outcome,[5],inactive
same,outcome,[6],inactive
same,Potency,[2],inactive
same,outcome,[7],inactive
same,Potency,[8],27.5 µM (active)
CCCCCCCCCCCC(CC1OC(=O)C1CCCCCC)OC(=O)C(CC(C)C)NC=O (configuration not stated),Potency,[1],inactive
same,Potency,[2],inactive
NC(=O)Nc1sc(-c2ccc(F)cc2)cc1C(N)=O,Potency,[1],1.65 µM (active)
same,Potency,[2],inactive
O=C1c2cccc(O)c2C(=O)c2c(O)cc(CO)cc21,Potency,[1],inactive
same,Potency,[9],inactive
N#Cc1cc(NC(=O)Nc2nnc(-c3ccncc3)s2)ccc1-c1cn[nH]c1,Potency,[1],inactive
same,Potency,[2],inactive
same,outcome,[7],inactive
Cc1ccc(-n2[nH]c(C)c(N=Nc3cccc(-c4cccc(C(=O)O)c4)c3O)c2=O)cc1C,outcome,[3],inactive
same,Potency,[1],inactive
same,Potency,[4],12.6 µM (active)
same,outcome,[6],inactive
same,Potency,[10],4.9 µM (active) and 7.56 µM (active)
same,Potency,[8],inactive
CC(=O)SCC(Cc1ccccc1)C(=O)NCC(=O)OCc1ccccc1 (configuration not stated),Potency,[1],inactive
same,Potency,[2],inactive
CC(C(C)N1CC(=O)NC(=O)C1)N1CC(=O)NC(=O)C1 (configuration not stated),Potency,[1],inactive
same,Potency,[2],inactive
O=c1c(O)c(-c2ccc(O)c(O)c2)oc2cc(O)ccc12,Potency,[11],inactive
same,outcome,[12],inactive
same,Potency,[2],inactive
COc1cc2c(cc1OC)[C@@H]1C(=O)c3ccc4c(c3O[C@@H]1CO2)C=CC(C)(C)O4,Potency,[1],inactive
same,Potency,[2],inactive
CC(C)c1cnn2c(NCc3ccccc3)cc(NCCCCCCN)nc12,Potency,[1],26.2 µM (active)
same,Potency,[2],inactive
Cc1cn([C@@H]2O[C@H](CO)[C@@H](O)[C@H]2F)c(=O)[nH]c1=O,outcome,[3],inactive
same,Potency,[4],inactive
same,outcome,[5],inactive
same,outcome,[6],inactive
same,Potency,[2],inactive
same,outcome,[13],inactive
same,Potency,[10],inactive
same,Potency,[8],inactive
OC[C@@H](O)[C@@H](O)[C@H](O)[C@@H](O)CO,Potency,[1],inactive
same,Potency,[2],inactive
O=S(=O)(O)CCSSCCS(=O)(=O)O,Potency,[1],inactive
same,Potency,[2],inactive
C=C(C)[C@@H]1CC[C@]2(C)CC[C@]3(C)[C@H](CC[C@@H]4[C@@]5(C)CC[C@H](O)C(C)(C)[C@H]5CC[C@]43C)[C@@H]12,Potency,[1],inactive
same,Potency,[2],inactive
O=C1NCCc2[nH]c(-c3ccncc3)cc21,Potency,[1],2.08 µM (active)
same,Potency,[2],inactive
same,outcome,[7],inactive
CC(=O)NC(CS)C(=O)O (configuration not stated),Potency,[1],inactive
same,Potency,[2],inactive
same,outcome,[7],inactive
c1ccc(CNc2nc(NCc3ccccc3)c3ccccc3n2)cc1,Potency,[1],26.2 µM (active)
same,Potency,[2],inactive
COC(=O)[C@H](CCCN=C(N)N)NS(=O)(=O)c1ccc(C)cc1,Potency,[1],inactive
same,Potency,[2],inactive
C[C@H](NC(=O)[C@@H](O)c1cc(F)cc(F)c1)C(=O)N[C@@H]1C(=O)N(C)c2ccccc2-c2ccccc21,Potency,[1],inactive
same,Potency,[2],inactive
C=CC(=O)N1CCc2ccc(-n3c(=O)ccc4cnc5ccc(-c6cnn(C)c6)cc5c43)cc21,Potency,[1],0.806 µM (active)
same,Potency,[2],inactive
Nc1ccn(C[C@@H](CO)OCP(=O)(O)O)c(=O)n1,"activity change, negative = inhibition",[1],-9.6% [at 8.44 µM]
same,Potency,[2],inactive
CCOC(=O)C1=C(C)NC(=S)NC1c1cccc(O)c1 (configuration not stated),Potency,[1],inactive
same,Potency,[2],inactive
CCOC(=O)C=C[C@H](C[C@@H]1CCNC1=O)NC(=O)[C@@H](CC(=O)[C@@H](NC(=O)c1cc(C)on1)C(C)C)Cc1ccc(F)cc1,Potency,[1],inactive
same,Potency,[2],inactive
N[C@H]1CN(c2c(F)cc3c(=O)c(C(=O)O)cn(C4C[C@@H]4F)c3c2Cl)CC12CC2 (some centres not stated),outcome,[3],inactive
same,Potency,[4],inactive
same,outcome,[5],inactive
same,outcome,[6],inactive
same,Potency,[2],inactive
same,outcome,[7],inactive
same,outcome,[13],inactive
same,Potency,[10],inactive
same,Potency,[8],inactive
Nc1ccn(C2CO[C@H](CO)O2)c(=O)n1 (some centres not stated),outcome,[3],inactive
same,Potency,[1],inactive
same,Potency,[4],inactive
same,outcome,[5],inactive
same,outcome,[6],inactive
same,outcome,[13],inactive
same,Potency,[10],inactive
same,Potency,[14],inactive
same,Potency,[8],inactive
COc1ccc2c(c1OC)C(=O)OC2[C@H]1c2c(cc3c(c2OC)OCO3)CCN1C (some centres not stated),Potency,[1],inactive
same,Potency,[2],inactive
N=c1ccn2c(n1)O[C@H]1[C@@H](O)[C@@H](CO)O[C@H]12,Potency,[1],inactive
same,Potency,[2],inactive
same,outcome,[7],inactive
C=C(C)[C@@H]1CC[C@]2(C(=O)O)CC[C@]3(C)[C@H](CC[C@@H]4[C@@]5(C)CC[C@H](O)C(C)(C)[C@@H]5CC[C@]43C)[C@@H]12,outcome,[15],inactive
same,Potency,[11],33.1 µM (active)
same,outcome,[16],inactive
same,outcome,[17],inactive
same,Potency,[1],inactive
same,Potency,[2],inactive
same,outcome,[7],inactive
CN(C)c1ccc2cc(C(=O)N[C@@H](CCCN=C(N)CCl)C(=O)NCc3ccccc3)ccc2c1,Potency,[1],20.8 µM (active)
same,Potency,[2],inactive
